Where a chain is given by its changes, count along the chain named. Whole data set: some 16,000 sequences, median “ka relative to ugcaugu” near 0.096, cut for the highest 2% near 0.35. Many of the other results were omitted from the sample, so the highest values are more common in it than they were.
T1: RBFOX1 RRM RbFoxmut (Fox-RRM*) (Homo sapiens, UniProt Q9NWB1 109-208, R118D;E147R;N151S;E152T)
T1 sequence: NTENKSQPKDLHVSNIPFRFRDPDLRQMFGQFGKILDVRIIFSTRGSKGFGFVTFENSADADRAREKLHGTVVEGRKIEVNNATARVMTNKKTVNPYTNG

B1: GUUAAUC (DNA:RNA)
RNA: GGGAGACCGGAAUUCAGAUUGUCCGUUAAUCUUAAAUCCCGUCGUAGCCACCA
DNA 1: CAATCTGAATTCCGGTCTCCC
DNA 2: TGGTGGCTACGACGGGATT
B2: CGGUAUC (DNA:RNA)
RNA: B1 RNA with G25C, U26G, U27G, A28U
DNA 1: CAATCTGAATTCCGGTCTCCC
DNA 2: TGGTGGCTACGACGGGATT
B3: GGAGAUC (DNA:RNA)
RNA: B1 RNA with U26G, U27A, A28G
DNA 1: CAATCTGAATTCCGGTCTCCC
DNA 2: TGGTGGCTACGACGGGATT
B4: CGUAAUC (DNA:RNA)
RNA: B1 RNA with G25C, U26G
DNA 1: CAATCTGAATTCCGGTCTCCC
DNA 2: TGGTGGCTACGACGGGATT
B5: GGGAAUC (DNA:RNA)
RNA: B1 RNA with U26G, U27G
DNA 1: CAATCTGAATTCCGGTCTCCC
DNA 2: TGGTGGCTACGACGGGATT
B6: CGGAAUC (DNA:RNA)
RNA: B1 RNA with G25C, U26G, U27G
DNA 1: CAATCTGAATTCCGGTCTCCC
DNA 2: TGGTGGCTACGACGGGATT
B7: GGCAUCU (DNA:RNA)
RNA: B1 RNA with U26G, U27C, A29U, U30C, C31U
DNA 1: CAATCTGAATTCCGGTCTCCC
DNA 2: TGGTGGCTACGACGGGATT
B8: GGUAUCU (DNA:RNA)
RNA: B1 RNA with U26G, A29U, U30C, C31U
DNA 1: CAATCTGAATTCCGGTCTCCC
DNA 2: TGGTGGCTACGACGGGATT
B9: GGGUAUC (DNA:RNA)
RNA: B1 RNA with U26G, U27G, A28U
DNA 1: CAATCTGAATTCCGGTCTCCC
DNA 2: TGGTGGCTACGACGGGATT
B10: GGGCAUC (DNA:RNA)
RNA: B1 RNA with U26G, U27G, A28C
DNA 1: CAATCTGAATTCCGGTCTCCC
DNA 2: TGGTGGCTACGACGGGATT
B11: CGUCAUC (DNA:RNA)
RNA: B1 RNA with G25C, U26G, A28C
DNA 1: CAATCTGAATTCCGGTCTCCC
DNA 2: TGGTGGCTACGACGGGATT
B12: CGGCAUC (DNA:RNA)
RNA: B1 RNA with G25C, U26G, U27G, A28C
DNA 1: CAATCTGAATTCCGGTCTCCC
DNA 2: TGGTGGCTACGACGGGATT
B13: UUGGUAC (DNA:RNA)
RNA: B1 RNA with G25U, U27G, A28G, A29U, U30A
DNA 1: CAATCTGAATTCCGGTCTCCC
DNA 2: TGGTGGCTACGACGGGATT
B14: CGUCAGG (DNA:RNA)
RNA: B1 RNA with G25C, U26G, A28C, U30G, C31G
DNA 1: CAATCTGAATTCCGGTCTCCC
DNA 2: TGGTGGCTACGACGGGATT
B15: ACUGCGG (DNA:RNA)
RNA: B1 RNA with G25A, U26C, A28G, A29C, U30G, C31G
DNA 1: CAATCTGAATTCCGGTCTCCC
DNA 2: TGGTGGCTACGACGGGATT
B16: UAAAUAU (DNA:RNA)
RNA: B1 RNA with G25U, U26A, U27A, A29U, U30A, C31U
DNA 1: CAATCTGAATTCCGGTCTCCC
DNA 2: TGGTGGCTACGACGGGATT
B17: UCUACGU (DNA:RNA)
RNA: B1 RNA with G25U, U26C, A29C, U30G, C31U
DNA 1: CAATCTGAATTCCGGTCTCCC
DNA 2: TGGTGGCTACGACGGGATT
B18: AGUUUCU (DNA:RNA)
RNA: B1 RNA with G25A, U26G, A28U, A29U, U30C, C31U
DNA 1: CAATCTGAATTCCGGTCTCCC
DNA 2: TGGTGGCTACGACGGGATT
B19: UAGACCC (DNA:RNA)
RNA: B1 RNA with G25U, U26A, U27G, A29C, U30C
DNA 1: CAATCTGAATTCCGGTCTCCC
DNA 2: TGGTGGCTACGACGGGATT
B20: UUGAUUC (DNA:RNA)
RNA: B1 RNA with G25U, U27G, A29U
DNA 1: CAATCTGAATTCCGGTCTCCC
DNA 2: TGGTGGCTACGACGGGATT
B21: UUGAAUG (DNA:RNA)
RNA: B1 RNA with G25U, U27G, C31G
DNA 1: CAATCTGAATTCCGGTCTCCC
DNA 2: TGGTGGCTACGACGGGATT
B22: UUAAAUC (DNA:RNA)
RNA: B1 RNA with G25U, U27A
DNA 1: CAATCTGAATTCCGGTCTCCC
DNA 2: TGGTGGCTACGACGGGATT
B23: UUGAUUG (DNA:RNA)
RNA: B1 RNA with G25U, U27G, A29U, C31G
DNA 1: CAATCTGAATTCCGGTCTCCC
DNA 2: TGGTGGCTACGACGGGATT
B24: UUGUUGA (DNA:RNA)
RNA: B1 RNA with G25U, U27G, A28U, A29U, U30G, C31A
DNA 1: CAATCTGAATTCCGGTCTCCC
DNA 2: TGGTGGCTACGACGGGATT
B25: UUAAAUG (DNA:RNA)
RNA: B1 RNA with G25U, U27A, C31G
DNA 1: CAATCTGAATTCCGGTCTCCC
DNA 2: TGGTGGCTACGACGGGATT
B26: UUGAUCC (DNA:RNA)
RNA: B1 RNA with G25U, U27G, A29U, U30C
DNA 1: CAATCTGAATTCCGGTCTCCC
DNA 2: TGGTGGCTACGACGGGATT
B27: UUGAAAU (DNA:RNA)
RNA: B1 RNA with G25U, U27G, U30A, C31U
DNA 1: CAATCTGAATTCCGGTCTCCC
DNA 2: TGGTGGCTACGACGGGATT
B28: UUGAAUC (DNA:RNA)
RNA: B1 RNA with G25U, U27G
DNA 1: CAATCTGAATTCCGGTCTCCC
DNA 2: TGGTGGCTACGACGGGATT

What follows are binders tested against T1, RBFOX1 RRM RbFoxmut (Fox-RRM*) (assay: EMSA; HiTS-Eq, 1 nM pool, 10 min; buffer printed only for the single-RNA assays: 10 mM Tris pH 7.5, 150 mM NaCl, 3.4 mM EDTA, 0.001% NP-40, 30 C). Details: tags: His6 N-terminal (pET28a); label: 5' 32P.
Summary of the method: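 Purified RbFox RRM (wild type or mutant) was equilibrated for 10 min in 50 µL with 1 nM of a 5′-radiolabelled pool of RNA with 7 randomized nucleotides, its flanks annealed to DNA oligonucleotides, across increasing protein concentrations. Free RNA was separated by 8% native PAGE, excised, reverse-transcribed, PCR-barcoded and sequenced on an Illumina HiSeq 2500. Relative association constants came from read-count changes of each variant against the control reaction, normalised to the cognate motif.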

Binder | binding signal
B1 | 0.0571 KA relative to UGCAUGU
B2 | 0.245 KA relative to UGCAUGU
B3 | 0.155 KA relative to UGCAUGU
B4 | 0.0673 KA relative to UGCAUGU
B5 | 0.494 KA relative to UGCAUGU
B6 | 0.436 KA relative to UGCAUGU
B7 | 0.27 KA relative to UGCAUGU
B8 | 0.206 KA relative to UGCAUGU
B9 | 0.409 KA relative to UGCAUGU
B10 | 0.396 KA relative to UGCAUGU
B11 | 0.0997 KA relative to UGCAUGU
B12 | 0.261 KA relative to UGCAUGU
B13 | 0.144 KA relative to UGCAUGU
B14 | 0.113 KA relative to UGCAUGU
B15 | 0.0963 KA relative to UGCAUGU
B16 | 0.0636 KA relative to UGCAUGU
B17 | 0.118 KA relative to UGCAUGU
B18 | 0.0838 KA relative to UGCAUGU
B19 | 0.0507 KA relative to UGCAUGU
B20 | 0.196 KA relative to UGCAUGU
B21 | 1.17 KA relative to UGCAUGU
B22 | 0.0555 KA relative to UGCAUGU
B23 | 0.381 KA relative to UGCAUGU
B24 | 0.0998 KA relative to UGCAUGU
B25 | 0.0888 KA relative to UGCAUGU
B26 | 0.0834 KA relative to UGCAUGU
B27 | 0.0963 KA relative to UGCAUGU
B28 | 0.374 KA relative to UGCAUGU

Reference: paper PMC9911399, “Two distinct binding modes provide the RNA-binding protein RbFox with extraordinary sequence specificity”
